Results: paper PMC5540273 (PLoS ONE, 2017)
Several values for one entry are separate records, joined by “and”; a condition that tells them apart may be missing. Equal entries are not always repeated. Where two headings read alike, the source gives them in different places.

Legend:
[1] = tested on: CHEK2; settings: concentration: 1 μM, replicates: in singlicate; n = 1
[2] = tested on: CIT; settings: n = 1
[3] = tested on: CLK1; settings: n = 1
[4] = tested on: CLK2; settings: concentration: 1 μM, replicates: in singlicate; n = 1
[5] = tested on: CLK3; settings: n = 1
[6] = tested on: CLK4; settings: n = 1
[7] = tested on: CSF1R-autoinhibited; settings: concentration: 1 μM, replicates: in singlicate; n = 1
[8] = tested on: CSF1R; settings: n = 1
[9] = tested on: CSK; settings: n = 1
[10] = tested on: CSNK1A1L; settings: n = 1
[11] = concentration: 1 μM, replicates: in singlicate
[12] = concentration: 1 μM,replicates: in singlicate, 1 µM
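Also: KINOMEscan kinase panel screen.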

SMILES	%Inh [1]	%Inh [2, 11]	%Inh [3, 11]	%Inh [4]	%Inh [5, 11]	%Inh [6, 11]	%Inh [7]	%Inh [8, 11]	%Inh [9, 11]	%Inh [10, 11]	%Inh [2, 12]	%Inh [3, 12]	%Inh [5, 12]	%Inh [6, 12]	%Inh [8, 12]	%Inh [9, 12]	%Inh [10, 12]
COC(=O)c1c(-c2ccccc2)c2cc(C(=O)O)ccc2c(=O)n1Cc1ccccc1	13%	2%	0%	13%	0%	0%	0%	50%	8%	0%	–	–	–	–	–	–	–
COc1ccccc1-c1ccc2c(NC(=O)C3CC3)n[nH]c2n1 [SB-711239]	19%	22%	3%	0%	0%	33%	30%	0%	62%	6%	–	–	–	–	–	–	–
COc1cc2ncn(-c3cc(OCC4CCCO4)c(C(N)=O)s3)c2cc1OC (centres unmarked) [GSK204607]	20%	12%	22%	0%	10%	18%	3%	5%	0%	0%	–	–	–	–	–	–	–
CC1=C(C(=O)Nc2cc3cn[nH]c3cc2F)C(c2ccc(C(F)(F)F)cc2)CC(=O)N1 (centres unmarked) [GSK429286]	0%	5%	14%	0%	37%	0%	0%	7%	0%	7%	–	–	–	–	–	–	–
O=C(Nc1ccc2c(c1)OCO2)NC1CCN(c2ccnc(Nc3ccc(F)cc3)n2)C1 (centres unmarked) [GSK1379724]	0%	23%	10%	0%	0%	6%	0%	0%	1%	2%	–	–	–	–	–	–	–
O=c1cc(N2CCOCC2)nc2n(Cc3cccc(Cl)c3Cl)ccn12 [GSK2286295]	0%	5%	64%	14%	13%	51%	0%	25%	0%	6%	–	–	–	–	–	–	–
CS(=O)(=O)c1ccc(-c2c(-c3ncn[nH]3)sc(N3CCOCC3)c2C#N)cc1	5%	4%	5%	8%	0%	0%	0%	27%	16%	0%	–	–	–	–	–	–	–
Cc1cc(-c2ccc3c(c2)CC[C@@H](N[C@@H](C)c2ccccc2)C3)cnc1N.Cl [GW412617]	6%	24%	13%	0%	0%	10%	0%	27%	0%	21%	–	–	–	–	–	–	–
Cc1c(Cn2ccn3c(=O)cc(N4CCOCC4)nc23)cccc1C(F)(F)F [GSK2289044]	0%	22%	33%	54%	20%	33%	0%	9%	0%	0%	–	–	–	–	–	–	–
Cc1cccc(-c2nc(Nc3ccc4[nH]ncc4c3)c3ccccc3n2)n1 [GW857175]	0%	9%	33%	14%	4%	12%	33%	7%	0%	0%	–	–	–	–	–	–	–
Cl.Oc1ccc(-c2nc(-c3ccccc3)[nH]c2-c2ccncc2)cc1 [SB-428218]	0%	0%	0%	6%	0%	0%	55%	10%	0%	11%	–	–	–	–	–	–	–
Cl.O=C(Nc1cccc(-c2nn3ncccc3c2-c2ccnc(Nc3cccnc3)n2)c1)c1c(F)cccc1F [GSK312879]	0%	30%	19%	3%	0%	12%	0%	17%	18%	4%	–	–	–	–	–	–	–
Cc1ccc(NC(=O)Nc2cc(C(C)(C)C)nn2-c2ccccc2)cc1 [GSK1014915]	0%	29%	33%	0%	14%	15%	0%	30%	0%	9%	–	–	–	–	–	–	–
O=S(=O)(c1ccc(-c2ccnc3[nH]ccc23)cc1)N1CCCC1 [GSK846226]	15%	36%	63%	45%	57%	41%	0%	17%	10%	2%	–	–	–	–	–	–	–
COc1cccc(-c2cc(-c3c[nH]nc3-c3ccccn3)ccn2)c1 [GW680338]	18%	7%	22%	22%	0%	28%	51%	0%	0%	8%	–	–	–	–	–	–	–
CSc1nn2c(=O)cc(N3CCOCC3)nc2n1Cc1cccc(C(F)(F)F)c1C [GSK2363608]	0%	–	–	0%	–	–	0%	–	–	–	23% and 2%	43% and 31%	0% and 6%	17% and 0%	23% and 9%	11% and 0%	8% and 7%
CCCc1ccc(S(=O)(=O)NC2CCN(c3ccnc(Nc4ccc(F)cc4)n3)C2)cc1 (centres unmarked) [GSK1379715]	0%	0%	12%	0%	10%	0%	0%	0%	0%	0%	–	–	–	–	–	–	–
Cn1ccc2ncnc(Oc3cccc(C(=O)Nc4ccccc4)c3)c21	0%	8%	9%	0%	0%	18%	9%	6%	14%	2%	–	–	–	–	–	–	–

SMILES	%Inh [1]	%Inh [2, 11]	%Inh [3, 11]	%Inh [4]	%Inh [5, 11]	%Inh [6, 11]	%Inh [7]	%Inh [8, 11]	%Inh [9, 11]	%Inh [10, 11]	%Inh [2, 12]	%Inh [3, 12]	%Inh [5, 12]	%Inh [6, 12]	%Inh [8, 12]	%Inh [9, 12]	%Inh [10, 12]
Fc1cc(Cl)ccc1Nc1ccnc2cc(I)ccc12 [GW551191]	0%	37%	27%	0%	5%	5%	0%	0%	0%	0%	–	–	–	–	–	–	–
Cn1ccc2ncnc(Oc3ccc(Nc4nc5ccccc5[nH]4)cc3)c21	23%	8%	0%	12%	0%	0%	0%	17%	0%	8%	–	–	–	–	–	–	–
Cl.NC(=O)c1cccc(Nc2nccc(Nc3ccc(Oc4cccc(Cl)c4)c(Cl)c3)n2)c1 [GW659008]	0%	19%	13%	0%	10%	17%	22%	14%	17%	16%	–	–	–	–	–	–	–
NC(=O)c1nnc2ccccc2c1N	16%	7%	51%	17%	1%	1%	0%	14%	0%	38%	–	–	–	–	–	–	–
O=C1NC(=O)C(N2CCc3ccccc32)=C1c1ccccc1Cl [SB-373598]	0%	29%	12%	45%	0%	19%	0%	4%	46%	15%	–	–	–	–	–	–	–
COc1ccc(Nc2nccc(-c3cccc(NC(=O)c4cc5cc(F)ccc5[nH]4)c3)n2)cc1 [GSK1229782]	37%	44%	33%	0%	12%	28%	57%	10%	0%	20%	–	–	–	–	–	–	–
Cc1cccc(-c2nc(C)cc(Nc3ccncc3)n2)n1 [GSK257997]	0%	23%	13%	9%	15%	9%	0%	0%	0%	7%	–	–	–	–	–	–	–
Fc1cc(Cl)ccc1Nc1ccnc2cc(-c3ccc(CN4CCCCC4)o3)ccc12 [GW560116]	35%	63%	11%	0%	0%	27%	0%	20%	0%	1%	–	–	–	–	–	–	–
Cl.c1ccc(-c2n[nH]cc2-c2ccnc(-c3ccc(CN4CCOCC4)cc3)c2)nc1 [GW776245]	0%	10%	0%	10%	0%	0%	0%	0%	10%	1%	–	–	–	–	–	–	–
Cc1cccc(-c2cc(Nc3ccncc3)c3ccccc3n2)n1 [GSK223675]	0%	23%	22%	0%	10%	5%	0%	8%	0%	0%	–	–	–	–	–	–	–
Cc1ccc(NC(=O)Nc2cccc(Cl)c2)cc1-c1ccc(C(=O)Nc2ccncc2)cc1 [GSK1398468]	0%	86%	30%	0%	12%	5%	12%	78%	0%	15%	–	–	–	–	–	–	–
Cc1csc(-c2nc(Nc3ccncc3)c3ccccc3n2)n1 [GW869640]	15%	61%	15%	19%	35%	8%	28%	0%	3%	10%	–	–	–	–	–	–	–
COc1ccc(C2=C(Nc3cccc(C(=O)O)c3)C(=O)NC2=O)cc1 [SB-390765]	0%	0%	11%	3%	8%	4%	26%	18%	12%	11%	–	–	–	–	–	–	–
CC(C)(C)c1ccc(C(=O)Nc2cn3cc(Cl)ccc3n2)cc1	2%	27%	75%	29%	2%	75%	14%	1%	0%	0%	–	–	–	–	–	–	–
C[C@@H]1CCCCN1c1cc(-c2ccc3c(N)n[nH]c3c2)nc(N)n1 [GSK2258759]	12%	36%	12%	0%	0%	13%	13%	2%	2%	0%	–	–	–	–	–	–	–
Nc1nc(-c2nccs2)c(-c2ccnc3ccccc23)s1 [GW693542]	0%	44%	22%	0%	0%	16%	0%	0%	9%	23%	–	–	–	–	–	–	–
CN1C(=O)C(Nc2ccc(Cl)c(C(=O)O)c2)=C(c2ccc(Cl)cc2)C1=O [SB-404290]	0%	0%	18%	7%	25%	2%	0%	3%	0%	15%	–	–	–	–	–	–	–
